In the library only some 13% were active in any assay of this set; here they are far more common.
G9a block = qHTS Assay for Inhibitors of Histone Lysine Methyltransferase G9a | Histone-lysine N-methyltransferase EHMT2 (Homo sapiens), Q96KQ7 | G9a H3K9 monomethylation, AlphaScreen, 2 h | Potency, µM (top dose mostly 102 µM), for inactives: at the highest dose activity, negative = inhibition, most hits filed as inhibitors | 8.8% of 350,000 active | AID 504332, 2011; note: potency is the fitted concentration of half-maximal effect; % is set by controls: 0 for no effect and ±100 for the full control effect; nearly all actives have a fitted effect of over 75% in size
Target sequence (Q96KQ7 913-1193 limits assumed): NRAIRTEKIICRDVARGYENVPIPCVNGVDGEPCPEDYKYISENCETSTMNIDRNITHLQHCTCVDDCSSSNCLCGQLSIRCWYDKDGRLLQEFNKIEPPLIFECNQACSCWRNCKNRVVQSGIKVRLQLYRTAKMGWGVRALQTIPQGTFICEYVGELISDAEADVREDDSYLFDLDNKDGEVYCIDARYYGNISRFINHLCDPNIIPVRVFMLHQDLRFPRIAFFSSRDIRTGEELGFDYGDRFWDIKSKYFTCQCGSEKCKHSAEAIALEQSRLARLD
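Signal arises when biotinylated H3K9 peptide, once monomethylated, bridges streptavidin donor and antibody-captured acceptor beads. Enzyme at 20 nM was preincubated 15 min with test compounds; peptide 500 nM and SAM 20 uM then reacted for 2 h.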
JMJD2E inh = qHTS Assay for Inhibitors of Human Jumonji Domain Containing 2E (JMJD2E) | JMJD2E catalytic domain, FDH-coupled NADH fluorescence (FDH is formaldehyde dehydrogenase) | Potency, µM (series often up to 57.1 µM), for the others: top-dose activity change, negative = inhibition, hits mostly inhibitors | 1.6% of 230,000 active | AID 2147, 2009; active = well fitted inhibition curve with a large enough effect, not every such curve was filed as active; inconclusive = small, poorly fitted or top-dose-only effect, or another doubt; inactive = no such curve, though single readings can be large or run the other way;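 note: potency is the fitted concentration of half-maximal effect; 0% = wells with enzyme and -100% = buffer wells without enzyme; nearly all actives have a fitted effect of over 50% in size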
ALDH1A1 block = qHTS Assay for Inhibitors of Aldehyde Dehydrogenase 1 (ALDH1A1). Aldehyde dehydrogenase 1A1 (Homo sapiens), P00352. Purified ALDH1A1, NADH fluorescence, propionaldehyde substrate. Potency, µM (titrated, usually from 75.3 µM), for inactives: at the highest dose activity, negative = inhibition, usual class: inhibitors. 7.3% of 220,000 active; active = well fitted inhibition curve with a large enough effect, not every such curve was filed as active; inconclusive = small, poorly fitted or top-dose-only effect, or another doubt; inactive = no such curve, though single readings can be large or run the other way;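 note: potency is the fitted concentration of half-maximal effect; plate controls were no enzyme wells and a reference inhibitor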
LMNA splice mod = qHTS Assay for Modulators of Lamin A Splicing; HeLa LMNA splicing GFP/RFP minigene ratio, 48 h; Potency, µM (doses to about 46.1 µM), for the others: at the top dose ratio change, negative = inhibition, most hits filed as inhibitors; 0.01% of 200,000 active; AID 1487, 2009; active = well fitted inhibition curve with a large enough effect in the signal ratio, with a control signal flat, not every such curve was filed as active; inconclusive = small, poorly fitted or top-dose-only effect, or effect the other way, or a change in a side signal; the % refers to the signal ratio; note: potency is the fitted concentration of half-maximal effect; % is set by controls: 0 for no effect and ±100 for the full control effect
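S3 HeLa cells stably expressing lamin A-EGFP splicing minigene plus DsRed2, 600 cells/well, 48 h compound exposure at 37C. Laser-scanning cytometry; analysed as GFP (500-530 nm)/RFP (575-640 nm) total intensity ratio; 0.5% DMSO vehicle.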
miR-21 reporter = qHTS Assay for Modulators of miRNAs and/orActivators of miR-21; HeLa miR-21 FLuc reporter, luciferase, 48 h; Potency, µM (titrated, usually from 38.3 µM), inactives show at the top dose activity change, positive = activation, hits mostly activators; 340,000 tested, under 10 active; AID 2288, 2010;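 note: % of control where 0% means no effect; miR-21 action dims this reporter so a rising signal means less miR-21 action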
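HeLa cells endogenously expressing miR-21, stably carrying CMV-driven firefly luciferase with a downstream miR-21 binding site, 2000 cells/well. Titrations up to approximately 40 uM, 48 hours; luciferase luminescence read.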
Sfp inh = qHTS Assay for Inhibitors of Bacillus subtilis Sfp phosphopantetheinyl transferase (PPTase); 4'-phosphopantetheinyl transferase ffp (Bacillus subtilis), Q9F4F7; 3.5% of 310,000 active; Potency, µM, inactives show largest response in the series, negative = inhibition, most hits filed as inhibitors; Biochemical Sfp PPTase activity, qHTS;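 note: the enzyme is Sfp with the accession as filed and its product quenches rhodamine fluorescence; potency is the fitted concentration of half-maximal effect; 0% = enzyme reaction without inhibitor and -100% = no enzyme wells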
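Reaction rates are the 30-min fluorescence difference (ex 525, em 598 nm) in wells containing 15 nM Sfp, 5 uM rhodamine-CoA and 12.5 uM BHQ-2-YbbR at pH 7.6 with 10 mM MgCl2.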
An asterisk follows results filed as active; ? = inconclusive; . = not tested or not shown; [ ] = another dose, or the depositor's remark. Unless noted, calls come from the whole dose curve; as a rule, active = well fitted curve in the direction sought with a large enough effect; inconclusive = small, poorly fitted or top-dose-only effect, or another doubt; inactive = no such curve, though single readings can be large; an effect the other way counts as inactive or inconclusive.

SMILES	G9a block	JMJD2E inh	ALDH1A1 block	LMNA splice mod	miR-21 reporter	Sfp inh
COc1ccc(CCNC(=O)CCc2c(C)nc3nc(C)nn3c2C)cc1OC	1%[59 µM]	.	.	.	1%	.
NC(=O)CC(NC(=O)c1ccc(Br)cc1)c1ccc(N2CCC(Br)CC2)c([N+](=O)[O-])c1 (stereo unspecified)	-4%[12.7 µM]	2%	.	.	-7%	?
COc1cccc(C(=O)NCCS(=O)(=O)N2CCCCC2)c1	11µM*	.	.	.	.	.
CN=C1N[C@H](c2ccccc2)N(c2ccccc2)S1	.	7.9µM*	1.3µM*	.	.	112µM*
O=C1CN(C(=O)COC(=O)C2=COCCO2)c2ccccc2N1	-2%	1%	12%	0%	-6%	-2%
COc1cc(/C=N/NC(=O)c2nonc2C)ccc1O	-8%	0%	-3%	.	-7%	13%
NS(=O)(=O)c1ccc(NC(=S)NC(=O)c2ccc3c(c2)OCO3)cc1	40µM*	5%	?	13%[46 µM]	-8%	-7%
CC(=O)Nc1ccc(-n2cc(-c3ccccc3)[nH]c2=S)cc1	1.4µM*	-8%	-2%	?	-8%	40µM*
COc1cccc(C(=O)NCCS(=O)(=O)NCc2cccnc2)c1	50µM*	.	.	.	.	.
CN1CCN(CC(=O)N2N=C(c3cccs3)CC2c2ccco2)CC1 (stereo unspecified)	-18%[59 µM]	2%	-2%	15%	-14%	13%
CC(=O)Nc1ccc(N2C(=O)c3cccc4c(O)ccc(c34)C2=O)cc1	?	.	.	.	-2%	-12%
CCNC(=S)N/N=C/c1cccc(/C=N/NC(=S)NCC)c1	?	-1%	1%	.	-3%	40µM*
CCCN(CCC)CCNc1c(N2CCN(C(=O)OCC)CC2)c(=O)c1=O	79µM*	9%	11%	0%	-2%	3%
CCc1ccc(NC(=O)N2CCN(Cc3cc(=O)n4nc(-c5ccccc5OC)sc4n3)CC2)cc1	-4%[59 µM]	.	.	?	3%	.
Cc1c2oc3c(C)ccc(C(=O)NC4C(=O)NC(C(C)C)C(=O)N5CCCC5C(=O)N(C)CC(=O)N(C)C(C(C)C)C(=O)OC4C)c3nc-2c(C(=O)NC2C(=O)NC(C(C)C)C(=O)N3CCCC3C(=O)N(C)CC(=O)N(C)C(C(C)C)C(=O)OC2C)c(N)c1=O (stereo unspecified)	?	.	-3%	.	.	0%
COc1ccc(O[C@H]2C=C[C@@H](c3ccccc3)O[C@@H]2CO/N=C(\C)CCC(=O)OC[C@H]2O[C@H](c3ccccc3)C=C[C@@H]2Oc2ccc(OC)cc2)cc1	45µM*	-30%	?	?	-4%	-5%
COC(=O)c1c(NC(=O)COC(=O)c2ccc(O)cc2)sc2c1CCCCC2	?	?	?	-5%	-4%	?
CC1(C)OC(c2ccccc2)=C/C(=C\C=N\NC(=O)c2ccncc2)O1	43%[12.7 µM]	22µM*	.	.	16%	3%
Cc1cc(C)c(-n2c(SCc3nc4ccccc4s3)n[nH]c2=O)c(C)c1	2%	10%	.	.	23%	4%
O=[N+]([O-])c1cc(S(=O)(=O)Nc2ccccc2)ccc1N1CCN(c2ccccc2)CC1	32µM*	2%	-2%	?	17%	19%
CC1(C)CC(=O)C2=C(C1)N=C1SCCC(=O)N1C2c1cccc([N+](=O)[O-])c1 (stereo unspecified)	-4%	-2%	10µM*	?	0%	13%
COc1ccc(S(=O)(=O)NCCN2CCOCC2)cc1[N+](=O)[O-]	50µM*	.	.	.	3%	-5%
O=C(COC(=O)Cc1ccc(S(=O)(=O)N2CCCCC2)s1)Nc1ccc2c(c1)OCO2	22µM*	-14%	?	-2%	8%	8%
O=C(CCC(=O)Nc1ccc(F)cc1)N/N=C/c1ccncc1	6%	7%	3%	.	4%	45µM*
Cc1ccc(-n2nc3c(=O)n(CC(=O)NC4CCCCCC4)nc(C)c3c2C)cc1	16%	.	.	.	-1%	13%
c1ccc(-n2ncc3c(NCCN4CCCCC4)ncnc32)cc1	45µM*	?	?	11%	-41%	-10%

Screening results as filed in PubChem.
